Data published in the supplement of paper PMC6555819.

Assays:
Assay in all cases: PBM binding z-score (relative to random genomic background probes); higher = stronger binding; sequences stand for … in GC…GCGATTGACAGCGTAGAATGAAGG
[1] = system: PPARg:RXRa DBDmut IVT, anti-RXR (DBD mutation: RXRa K156A/R161A, NR concentration 270 nM, RXRa partner concentration 90 nM)
In short: (§1)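 Custom Agilent 4×180K protein-binding microarrays carried double-stranded probes. Their 34-nt variable regions held direct-repeat seeds, single-nucleotide variants, half-site ablations and random human genomic background sequences. Arrays were incubated 1 h with ligand-free nuclear receptor dimers in PBS pH 7.4, 2% milk, 0.02% Triton X-100, 1 mM DTT, 0.2 mg/mL BSA and 0.4 mg/ml salmon testes DNA. Antibodies against each partner (one per run) detected binding, and scanned fluorescence was regression-normalized. Binding z-scores use random background probes as reference.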

[2] = system: PPARg:RXRa IVT, anti-PPARg (NR concentration 270 nM, RXRa partner concentration 90 nM)
In short: as §1

[3] = system: PPARg DBDmut:RXRa IVT, anti-PPARg (DBD mutation: PPARg1 K132A/R137A, NR concentration 270 nM, RXRa partner concentration 90 nM)
In short: as §1

[4] = system: PPARg DBDmut IVT, anti-PPARg (DBD mutation: PPARg1 K132A/R137A, NR concentration 270 nM)
In short: as §1

[5] = system: PPARg homodimer (NR concentration 180 nM)
In short: as §1

[6] = system: PXR:RXRa (NR concentration 270 nM, RXRa partner concentration 90 nM)
In short: as §1

[7] = system: PXR homodimer (NR concentration 270 nM)
In short: as §1

[8] = system: RARa:RXR (NR concentration 270 nM, RXRa partner concentration 90 nM)
In short: as §1

[9] = system: RARa homodimer (NR concentration 270 nM)
In short: as §1

[10] = system: RARb:RXRa (NR concentration 270 nM, RXRa partner concentration 90 nM)
In short: as §1

[11] = system: RARb homodimer (NR concentration 270 nM)
In short: as §1

[12] = system: RARg:RXRa (NR concentration 270 nM, RXRa partner concentration 90 nM)
In short: as §1

[13] = system: RARg homodimer (NR concentration 270 nM)
In short: as §1

[14] = system: RXRa DBDmut IVT, anti-RXR (DBD mutation: RXRa K156A/R161A, NR concentration 90 nM)
In short: as §1

[15] = system: RXRa homodimer (NR concentration 180 nM)
In short: as §1

[16] = system: THRa:RXRa (NR concentration 90 nM, RXRa partner concentration 90 nM)
In short: as §1

[17] = system: THRa homodimer (NR concentration 90 nM)
In short: as §1

[18] = system: VDR homodimer (NR concentration 270 nM)
In short: as §1

| Sequence | PBM binding z-score [1] | PBM binding z-score [2] | PBM binding z-score [3] | PBM binding z-score [4] | PBM binding z-score [5] | PBM binding z-score [6] | PBM binding z-score [7] | PBM binding z-score [8] | PBM binding z-score [9] | PBM binding z-score [10] | PBM binding z-score [11] | PBM binding z-score [12] | PBM binding z-score [13] | PBM binding z-score [14] | PBM binding z-score [15] | PBM binding z-score [16] | PBM binding z-score [17] | PBM binding z-score [18] |
| --- | --- | --- | --- | --- | --- | --- | --- | --- | --- | --- | --- | --- | --- | --- | --- | --- | --- | --- |
| TCTAGTTGGTCACGGAGTTCACACACGACGGGTA | 2.4 | 2.92 | 1.45 | 0.822 | 1.92 | 4.53 | 3.62 | 2.15 | 0.649 | 2.87 | 3.11 | 2.99 | 2.63 | 1.79 | 2.81 | 1.66 | 0.539 | 5.75 |
| TCTTGTAGATCAAAGGTTCAGAAAGCCGAAGCCT | 1.88 | 1.55 | 0.156 | 0.203 | 0.638 | 0.73 | -0.103 | 1.13 | -0.254 | 0.898 | 0.917 | 0.795 | 0.335 | 1.32 | 1.29 | 0.166 | -0.308 | 1.5 |
| CAAACTACGTCACGAAAGGTCAAAGTCGAATGAC | 0.398 | 2.49 | 1.4 | 1.92 | 3.68 | 5.52 | 1.91 | 6.35 | 2.63 | 4.43 | 4.48 | 5.61 | 5.12 | 1.05 | 6.68 | 3.93 | 1.11 | 2.66 |
| TCATATAGGTCAACAGGTGAAAGTCCGTAAGTTA | 7.13 | 7.59 | 3.03 | 1.96 | 3.88 | 3.49 | 1.08 | 4.84 | 2.3 | 4.83 | 4.07 | 6.14 | 6.02 | 2.48 | 5.39 | 2.94 | 0.969 | 1.41 |
| TTACCAAGGTGAGCTGTGGTCGTTGATCCAACTC | 1.27 | 1.57 | 0.175 | 0.327 | -0.41 | 0.219 | -0.79 | -0.0403 | -0.989 | 1.04 | 0.173 | 0.108 | -0.154 | -0.592 | 0.152 | 1.78 | -0.136 | -0.783 |
| CCTTACGGGTCACTCCAGGTTATAACATCGGAGT | 2.06 | 3.72 | 1.23 | 0.622 | 1.05 | 4.66 | 0.462 | 3.51 | -0.23 | 3.67 | 3 | 4.24 | 3.97 | 1.31 | 4.36 | 5.32 | 0.437 | 1.19 |
| GGAACGAGGGCATGTTGATAGCAGAGTTTGATGG | 2.6 | 1.79 | 0.588 | -0.313 | 0.877 | 0.633 | 0.542 | 0.117 | 0.262 | 1.81 | 1.11 | 0.813 | 1.38 | 2.25 | 0.438 | 1.1 | 0.428 | 1.6 |
| TCATAAAGGTAAAGGTGAAAGTCGAACGATATGA | 2.88 | 3.1 | 1.14 | 0.528 | 1.69 | 1.3 | -0.127 | 2.37 | 0.551 | 2.66 | 1.86 | 2.14 | 2.08 | 1.06 | 2.73 | 1.73 | -0.454 | 0.0173 |
| CCTACTAGTTGACCATAAGGGCAACCGAAGCTCG | 0.2 | 0.479 | 0.235 | -0.627 | 1.22 | 0.406 | 0.317 | 0.81 | 1.01 | 1.39 | 1.92 | 0.922 | 0.714 | 0.0414 | 0.509 | 1.75 | 1.28 | 0.643 |
| TCATGTAGGTAATACAGGTGAAAGTCGGCATCTA | 3.86 | 3.68 | 0.771 | 0.521 | 0.456 | 0.27 | -0.325 | 0.507 | 0.465 | 0.0857 | 0.12 | 0.0242 | -0.0708 | 0.736 | 0.579 | 0.531 | -0.119 | -0.0287 |
| TTAGCAAGGTGAGCTGAGGTCGTTGATCCAACTC | 0.492 | 1.3 | -0.527 | -1.48 | -0.0688 | 4.92 | 0.566 | 2.28 | -1.15 | 1.59 | 1.52 | 1.03 | 0.726 | -0.339 | 1.13 | 4.75 | 1.97 | 2.37 |
| TTACCAAGGTGAAGGTCTTTGATCCCTCTGTAGA | 1.88 | 3.26 | -0.214 | 0.0438 | 0.225 | 0.389 | -0.43 | 0.847 | -0.184 | 1.65 | 0.775 | 0.2 | 0.513 | -0.154 | 0.759 | 1.73 | 0.592 | -0.396 |
| ATCTCTAGGTAAAGATAGTTCAGTGCATGCAAAT | 2.3 | 1.49 | 1.11 | 1.06 | 0.899 | 1.1 | 1.29 | 0.26 | 0.906 | 0.853 | 1.11 | 0.406 | 0.733 | -0.0342 | 0.191 | 0.926 | 0.229 | 1.15 |
| CAAACTAGATCAAGAGGTCAAAGTCCGCTTCCCG | 2.78 | 3.67 | 0.521 | 0.139 | 2.25 | 5.07 | 1.99 | 5.22 | 1.44 | 4.06 | 4.71 | 4.84 | 3.96 | 1.69 | 5.73 | 3.93 | 1.67 | 3.23 |
| GCGACTGGGGCAAAGCAGCTTACCATAAGGTTGG | 4.53 | 3.13 | -0.355 | -0.462 | -0.569 | -0.681 | -0.894 | -0.835 | -1.36 | 0.456 | -0.0781 | -0.172 | 0.112 | -0.131 | -0.267 | -0.139 | -0.756 | -0.658 |
